Experimental data published in PubChem BioAssay (NCI).
This is part of a sample that, as a whole, favours compounds with a hit. Of some 83,000 tested, about 20% had one in any assay.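 Growth was measured after 48 h exposure to one concentration of compound in 96-well plates. Values under 10 count as active.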 Unmarked numbers belong to inactive results. The source made the active and inactive calls.

Key:
Test in all cases: NCI-60 one-dose screen, 48 h (100 = growth as untreated, 0 = no growth, -100 = all killed)
Conditions in all cases: 10 µM unless noted
NCI-H23 lung = test system: NCI-H23 lung
NCI-H226 lung = test system: NCI-H226 lung
NCI-H322M lung = test system: NCI-H322M lung
HOP-62 NSCLC = test system: HOP-62 NSCLC
NCI-H460 lung = test system: NCI-H460 lung
NCI-H522 lung = test system: NCI-H522 lung
A549/ATCC NSCLC = test system: A549/ATCC NSCLC
786-0 renal = test system: 786-0 renal
COLO 205 colon = test system: COLO 205 colon
DU-145 prostate = test system: DU-145 prostate
K-562 leukemia = test system: K-562 leukemia
MALME-3M melanoma = test system: MALME-3M melanoma
MDA-MB-231 breast = test system: MDA-MB-231 breast
RXF 393 renal = test system: RXF 393 renal
SF-268 CNS = test system: SF-268 CNS
SF-295 CNS = test system: SF-295 CNS
SF-539 CNS = test system: SF-539 CNS
UACC-257 melanoma = test system: UACC-257 melanoma
M14 melanoma = test system: M14 melanoma

| Compound | growth (NCI-H23 lung) | growth (NCI-H226 lung) | growth (NCI-H322M lung) | growth (HOP-62 NSCLC) | growth (NCI-H460 lung) | growth (NCI-H522 lung) | growth (A549/ATCC NSCLC) | growth (786-0 renal) | growth (COLO 205 colon) | growth (DU-145 prostate) | growth (K-562 leukemia) | growth (MALME-3M melanoma) | growth (MDA-MB-231 breast) | growth (RXF 393 renal) | growth (SF-268 CNS) | growth (SF-295 CNS) | growth (SF-539 CNS) | growth (UACC-257 melanoma) | growth (M14 melanoma) |
| --- | --- | --- | --- | --- | --- | --- | --- | --- | --- | --- | --- | --- | --- | --- | --- | --- | --- | --- | --- |
| COc1ccc(-c2nc3cc(C)ccc3n2CC(=O)N=Nc2c(O)[nH]c3ccccc23)cc1 | -10.8% (active) | -35.5% (active) | 33.1% | 10.4% | -17.7% (active) | 42.1% | -34% (active) | 60.8% | 7.85% (active) | 9.13% (active) | 4.42% (active) | -60% (active) | -54.2% (active) | -29.7% (active) | -5.5% (active) | 15.4% | -90.2% (active) | -7.27% (active) | -71.5% (active) |
| CCOC(=O)/C=C/c1cccc2c1C(=O)NC(C)(c1cc3cc(Cl)ccc3oc1=O)N2 (centres undefined) | 50.9% | 46.1% | 56.4% | 55.7% | 47.4% | 33.8% | 47.2% | 31.4% | 31.7% | 37.7% | 19% | 32.7% | 32.1% | -1.81% (active) | 45.5% | 19.3% | 38.5% | 44.3% | 22.3% |
| COc1ccc(C(=O)/C=C/c2ccc(OCc3ccc(F)cc3)c(OC)c2)cc1OC | 26.5% | 46.3% | 7.43% (active) | 26.6% | 14.8% | 2.98% (active) | 11.9% | 37.4% | 29.9% | 1.63% (active) | 7.71% (active) | 61.4% | 11.1% | 18.7% | 24.3% | 15.6% | -38.6% (active) | 33.6% | 38.1% |
| Cn1cc(-c2cc3nc(-c4cn(C)c5ncc(Br)cc45)cc(N)n3n2)c2ccccc21 | -22.5% (active) | -2.09% (active) | -20.2% (active) | -34.5% (active) | -54.6% (active) | -70.6% (active) | 2.3% (active) | -87.7% (active) | -81.4% (active) | 16.1% | -30% (active) | -85.2% (active) | -64.7% (active) | -74% (active) | 11.8% | -60.2% (active) | -90.2% (active) | -77.4% (active) | -72.6% (active) |
| CC(=O)c1cccc(NC(=O)CCC(=O)NS(=O)(=O)c2ccc(C)cc2)c1 | 108% | 108% | 109% | 98.6% | 120% | 102% | 100% | 105% | 113% | 122% | 101% | 103% | 107% | 132% | 134% | 104% | 105% | 103% | 102% |
| Cn1cc(-c2cc3nc(-c4cn(C)c5ncccc45)cc(N)n3n2)c2ccccc21 | 55.6% | -21.6% (active) | 37% | -13.6% (active) | 3.16% (active) | -4.18% (active) | 15.2% | -52.9% (active) | 3.03% (active) | 40.9% | -34.9% (active) | -47.8% (active) | -19.9% (active) | -50.4% (active) | 15% | -30.6% (active) | -78.7% (active) | -49.7% (active) | 5.56% (active) |
| O=c1oc2ccc(Br)cc2cc1C1=CSc2nc3sc4c(c3c(=O)n2N=C1)CCCC4 | 96.6% | 92.5% | 96.6% | 80.6% | 102% | 88.5% | 105% | 120% | 105% | 107% | 97.1% | 89% | 88.2% | 167% | 101% | 101% | 100% | 90.9% | 92.4% |
| COC1=C[C@]23CCC(=O)N2CCc2cc4c(cc2[C@@H]3[C@@H]1OC(=O)[C@H](C)O)OCO4 | 9.59% (active) | 11% | 69.7% | 46.6% | -5.4% (active) | -48.1% (active) | 7.1% (active) | 22.7% | 28.4% | 31.7% | 7.08% (active) | -28.6% (active) | 61.8% | 5.61% (active) | 66.2% | 29.7% | -34.5% (active) | 27.9% | 10.4% |
| Cn1cc(-c2cc(N)n3nc(-c4c[nH]c5ccccc45)cc3n2)c2cccnc21 | 47.6% | 71.2% | 44.7% | 62.6% | 2.29% (active) | 31.3% | 51.7% | -81.3% (active) | 40.2% | 38.2% | 6.08% (active) | -27.3% (active) | -9.34% (active) | 29.6% | 81.6% | -4.84% (active) | -81.5% (active) | 92.3% | -48.1% (active) |
| Brc1ccc(N/N=C/c2c[nH]c3ccc(Br)cc23)nc1 | -58.2% (active) | 3.09% (active) | 17.6% | -16.7% (active) | -75.3% (active) | -55.5% (active) | 0.0958% (active) | -23.8% (active) | -89.1% (active) | 15.6% | -33.1% (active) | -57.4% (active) | -63.5% (active) | -22.9% (active) | 10.5% | -78.3% (active) | -41.5% (active) | 7.1% (active) | -71.3% (active) |
| CN(C)c1nc(NCCNS(=O)(=O)c2ccc(C3=Nc4c(N)nc(N)nc4NC(c4ccccc4)C3)cc2)nc(Nc2ccc(F)cc2)n1 (centres undefined) | 58.6% | 52.8% | 58.4% | 81.1% | 25.9% | 43.1% | 56.4% | 29.7% | 44% | 58% | 7.64% (active) | 36.6% | 20.7% | 13.4% | 46.9% | 42.6% | -7.62% (active) | 70.8% | 49.4% |
| COc1c(F)ccc(C(=O)Nc2ccc3nc(NC(=O)C4CCCN(S(=O)(=O)c5ccc(Cl)cc5)C4)sc3c2)c1F (centres undefined) | 85.7% | 76% | 86.6% | 102% | 81.3% | 76.6% | 65.6% | 54.7% | 77.8% | 93.4% | 59.2% | 90.5% | 81.1% | 8.75% (active) | 77.4% | 63.6% | 66.8% | 82.4% | 75.6% |
| CC1CN(c2oc(-c3ccc([N+](=O)[O-])cc3)nc2C#N)CC(C)O1 (centres undefined) | 97.9% | 102% | 96.9% | 98.9% | 107% | 100% | 102% | 104% | 109% | 117% | 105% | 95.7% | 95.9% | 108% | 107% | 95.5% | 93.9% | 102% | 103% |
| Cn1cc(-c2cc3nc(-c4cn(C)c5ncc(Br)cc45)cc(N)n3n2)c2cc(Cl)ccc21 | -77% (active) | -40.8% (active) | -73.1% (active) | -78.1% (active) | -69.9% (active) | -79.8% (active) | -75.2% (active) | -65.3% (active) | -77.6% (active) | -58.3% (active) | -29.2% (active) | -91.9% (active) | -85.5% (active) | -64.4% (active) | 20.1% | -72.5% (active) | -96.9% (active) | -82.7% (active) | -86.8% (active) |
| Cc1ccc(-c2nc(Nc3ccccc3S(N)(=O)=O)c3ccccc3n2)cc1 | 68.2% | 59.1% | 80.2% | 86.8% | 70.2% | 81.4% | 71% | 32.1% | 98.7% | 77.6% | 46.1% | 97.7% | 21.6% | 51.1% | 70.1% | 94.4% | -11.9% (active) | 106% | 90.3% |
| O=C(Cn1c(/C=C/c2ccccc2)nc2ccccc2c1=O)Nc1ccccc1 | 90.2% | 60% | 87.5% | 57.5% | 43.2% | 57.2% | 38.2% | 1.52% (active) | 79.3% | 74.8% | 93.2% | 69.9% | 24.8% | 8.81% (active) | 91.4% | 70.7% | 70.2% | 104% | 102% |
